# “And” between values parts separate entries of the source, which are not always exact repeats. Equal values may be shown once. Inconclusive results are not listed. Where a call stands in place of a potency, no number is given. The source made the active and inactive calls. Calls come from the whole dose curve; as a rule, active = well fitted activation curve with a large enough effect in the signal ratio; inconclusive = small, poorly fitted or top-dose-only effect, or effect the other way, or a change in a side signal; inactive = flat fitted curve, though single readings scatter; the % refers to the signal ratio.
# Experiment: qHTS assay for small molecule agonists of the antioxidant response element (ARE) signaling pathway (AID 651741)
# Conditions: HepG2 ARE-bla reporter, beta-lactamase FRET ratio, 16 h; series mostly up to 96 µM
# Description: National Center for Advancing Translational Sciences [NCATS]
# NIH Chemical Genomics Center [NCGC]
# U.S. Environmental Protection Agency [EPA]
# National Institutes of Environmental Health Sciences [NIEHS]
# National Toxicology Program [NTP]
# Oxidative stress has been implicated in the pathogenesis of a variety of diseases ranging from cancer to neurodegeneration. The antioxidant response element (ARE) signaling pathway plays an important role in the amelioration of oxidative stress. The CellSensor ARE-bla HepG2 cell line (Invitrogen) can be used for analyzing the Nrf2/antioxidant response signaling pathway. Nrf2 (NF-E2-related factor 2) and Nrf1 are transcription factors that bind to AREs and activate these genes. The CellSensor ARE-bla Hep G2 cell line contains a beta-lactamase reporter gene under control of the Antioxidant Response Element (ARE) stably integrated into HepG2 cells. The activation of the report gene under culture conditions can be detected by fluorescence intensity. This cell line can be used to screen chemicals in a 1536-well plate format and to identify agonists that induce oxidative stress.
# The ARE-bla cells were dispensed at 2,000 cells/5 ul/well in 1536-well black wall/clear bottom plates using a Multidrop dispenser. After the assay plates were incubated at a 37 C/5% CO2 incubator for 5 hours, 23 nL of compounds dissolved in DMSO, positive controls or DMSO only was transferred to the assay plate by a pin tool. The plates were incubated at 37 C for 16 hours. After 1 uL of LiveBLAzer B/G FRET substrate was added using a Flying Reagent Dispenser, the plates were incubated at room temperature for 2 hours, and fluorescence intensity was measured by an Envision plate reader.
# Potency is the fitted concentration of half-maximal effect.
row,Structure (SMILES),Potency
1,C=C(C)C(=O)OCC(CC)CCCC (stereo not given),inactive
2,C[C@H]1[C@H](c2ccc(Cl)cc2)SC(=O)N1C(=O)NC1CCCCC1,54.5 µM (active)
3,CCOP(=S)(OCC)SCn1c(=O)oc2cc(Cl)ccc21,27.3 µM (active)
4,CC(C)N1C(=O)N(c2ccccc2)CSC1=NC(C)(C)C,68.6 µM (active) and 61.1 µM (active)
5,CC(C)(C#N)N=NC(C)(C)C#N,inactive
6,CCCN(CCOc1c(Cl)cc(Cl)cc1Cl)C(=O)n1ccnc1,30.6 µM (active) and 48.6 µM (active)
7,CCC(C)c1cc([N+](=O)[O-])cc([N+](=O)[O-])c1O (stereo not given),2.73 µM (active)
8,CCCC1COC(Cn2cncn2)(c2ccc(Cl)cc2Cl)O1 (stereo not given),54.5 µM (active) and 61.1 µM (active)
9,Nc1ccc([N+](=O)[O-])cc1Cl,inactive
10,COc1nn(C(=O)NS(=O)(=O)c2ccccc2OC(F)(F)F)c(=O)n1C,inactive
11,COc1ccc(/C(=C/C(=O)N2CCOCC2)c2ccc(Cl)cc2)cc1OC,inactive
12,CCCCCCCCCCCCN(C)C,inactive
13,COCC(=O)N(c1c(C)cccc1C)[C@H](C)C(=O)OC,inactive
14,c1cc(OCC2CO2)cc(OCC2CO2)c1 (stereo not given),29.8 µM (active)
15,CCOP(=S)(OCC)Oc1ccc(S(C)=O)cc1 (stereo not given),inactive
16,CCOP(=O)(OCC)SCSCC,inactive
17,CCC[CH2][Sn]([Cl])([CH2]CCC)[CH2]CCC,24.3 µM (active)
18,CCC[CH2][Sn]([CH2]CCC)([CH2]CCC)[O][Sn]([CH2]CCC)([CH2]CCC)[CH2]CCC,27.3 µM (active)
19,CC(C)=C[C@@H]1[C@@H](C(=O)OCN2C(=O)C3=C(CCCC3)C2=O)C1(C)C,54.5 µM (active)
20,Cc1ccccc1C(=O)Nc1cccc(OC(C)C)c1,inactive

row,Structure (SMILES),Potency
1,CCOC(=O)COc1cc(-c2nn(C)c(OC(F)F)c2Cl)c(F)cc1Cl,17.2 µM (active)
2,CCOP(=S)(S)OCC,inactive
3,O=S(=O)(c1ccc(Cl)cc1)c1cc(Cl)c(Cl)cc1Cl,27.3 µM (active)
4,COP(=O)(OC)Oc1nc(Cl)c(Cl)cc1Cl,48.6 µM (active)
5,N#CCNC(=O)c1cnccc1C(F)(F)F,inactive
6,CO/N=C(/C(=O)OC)c1ccccc1COc1ccccc1C,12.2 µM (active)
7,CCCCC(C#N)(Cn1cncn1)c1ccc(Cl)cc1 (stereo not given),inactive
8,CC(C)(C)c1ccc(CSc2cnn(C(C)(C)C)c(=O)c2Cl)cc1,0.0969 µM (active)
9,ClC1=C(Cl)C(Cl)(Cl)C(Cl)=C1Cl,inactive
10,CCOP(=O)(NC(C)C)Oc1ccc(S(C)=O)c(C)c1 (stereo not given),inactive
11,CCCSC(=O)N(CCC)CCC,inactive
12,FC(F)(F)c1ccc(Cl)cc1,inactive
13,O=C1C2(Cl)C3(Cl)C4(Cl)C(Cl)(Cl)C5(Cl)C3(Cl)C1(Cl)C5(Cl)C24Cl (stereo not given),66.8 µM (active)
14,CC(C)(C)N(NC(=O)c1ccc(Cl)cc1)C(=O)c1ccccc1,inactive
15,CC(C)Oc1cc(-n2nc(C(C)(C)C)oc2=O)c(Cl)cc1Cl,61.1 µM (active)
16,CSc1nnc(C(C)(C)C)c(=O)n1N,inactive
17,O=Cc1cccc(Oc2ccccc2)c1,inactive
18,CC(c1ccc(O)cc1)(c1ccc(O)cc1)c1ccc(O)cc1,12.2 µM (active)
19,CC[C@H]1CCCC(O[C@H]2CC[C@H](N(C)C)[C@@H](C)O2)[C@@H](C)C(=O)C2=C[C@@H]3[C@@H](C=C[C@@H]4C[C@@H](O[C@@H]5O[C@@H](C)[C@H](OC)[C@@H](OC)[C@H]5OC)C[C@@H]34)[C@@H]2CC(=O)O1 (stereo not given in full),48.6 µM (active)
20,O=[N+]([O-])c1ccc(Oc2ccc(C(F)(F)F)cc2[N+](=O)[O-])cc1,48.6 µM (active)

# Reference: PubChem BioAssay (NCATS)
